Records with an inconclusive call do not appear. Some structures have more than one record in an assay (separate samples or runs), and their calls can disagree. Active and inactive are the calls of the source. Rule for the calls, unless noted: active = hit-call score of the fitted dose curve at least 0.9, where 1 is the maximum; inconclusive = response in the unintended direction; inactive = score below 0.9.
Key:
[1] = read-out: Signal transducer and activator of transcription 3 (Homo sapiens) (UniProt P40763); experiment: LTEA_HepaRG_STAT3: Life Technologies and Expression Analysis (LTEA) Assay for Signal transducer and activator of transcription (STAT3) using HepaRG (AID 2283529; active = hit-call score of the fitted dose curve at least 0.9, where 1 is the maximum; inactive = score below 0.9); settings: mRNA level, 48 h; actives raise or lower the signal
In short: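 HepaRG, 48 h exposure, 8-pt half-log series (top 100 uM), 0.5% DMSO vehicle, duplicates. Readout: STAT3 transcript by Fluidigm qRT-PCR, housekeeping-normalized; bidirectional fit vs DMSO baseline.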

[2] = read-out: solute carrier (SLCO1B1), SLCO1B1 (gene 10599); experiment: LTEA_HepaRG_SLCO1B1: Life Technologies and Expression Analysis (LTEA) Assay for solute carrier (SLCO1B1) using HepaRG (AID 2283530; active = hit-call score of the fitted dose curve at least 0.9, where 1 is the maximum; inactive = score below 0.9); settings: mRNA level, 48 h; actives raise or lower the signal
In short: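 Gain or loss of SLCO1B1 mRNA is fitted against the 0.5% DMSO vehicle in human HepaRG liver cells treated 48 h at up to 100 uM in half-log steps. Expression comes from qRT-PCR normalized to endogenous controls.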

[3] = read-out: sulfotransferase 2A1 (SULT2A1), SULT2A1 (gene 6822); experiment: LTEA_HepaRG_SULT2A1: Life Technologies and Expression Analysis (LTEA) Assay for sulfotransferase 2A1 (SULT2A1) using HepaRG (AID 2283531; active = hit-call score of the fitted dose curve at least 0.9, where 1 is the maximum; inactive = score below 0.9); settings: mRNA level, 48 h; actives raise or lower the signal
In short: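 Cells were plated and cultured 48 h, switched to serum-free induction medium, then dosed in duplicate for 48 h (8 concentrations, max 100 uM). RNA was isolated and SULT2A1 expression measured by qRT-PCR; gain or loss of signal fitted relative to DMSO.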

[4] = read-out: Transforming Growth Factor (TGFB1), TGFB1 (gene 7040); experiment: LTEA_HepaRG_TGFB1: Life Technologies and Expression Analysis (LTEA) Assay for Transforming Growth Factor (TGFB1) Transporter using HepaRG (AID 2283533; active = hit-call score of the fitted dose curve at least 0.9, where 1 is the maximum; inactive = score below 0.9); settings: mRNA level, 48 h; actives raise or lower the signal
In short: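 Expression change of TGFB1 in human HepaRG cells is measured after a 48 h chemical exposure, up to 100 uM in 0.5% DMSO vehicle. Curves are fitted in both directions relative to the DMSO baseline.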

TIMP1, TIMP1 (gene 7076) = experiment: LTEA_HepaRG_TIMP1: Life Technologies and Expression Analysis (LTEA) Assay for TIMP1 using HepaRG (AID 2283534; active = hit-call score of the fitted dose curve at least 0.9, where 1 is the maximum; inactive = score below 0.9); settings: mRNA level, 48 h; actives raise or lower the signal
In short: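 We dosed human liver HepaRG cultures for 48 hours with up to 100 uM test chemical and measured TIMP1 expression by qRT-PCR. Activity in either direction is fitted relative to the 0.5% DMSO vehicle.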

[5] = read-out: Tumor necrosis factor receptor 1 (TNFRSF1A), TNFRSF1A (gene 7132); experiment: LTEA_HepaRG_TNFRSF1A: Life Technologies and Expression Analysis (LTEA) Assay for Tumor necrosis factor receptor 1 (TNFRSF1A) using HepaRG (AID 2283535; active = hit-call score of the fitted dose curve at least 0.9, where 1 is the maximum; inactive = score below 0.9); settings: mRNA level, 48 h; actives raise or lower the signal
In short: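 Expression of TNFRSF1A in human HepaRG liver cells was measured by qRT-PCR 48 h after chemical dosing (maximum 100 uM). Bidirectional curve fitting used 0.5% DMSO as baseline.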

[6] = read-out: Thyroid Hormone Responsive (THRSP), THRSP (gene 7069); experiment: LTEA_HepaRG_THRSP: Life Technologies and Expression Analysis (LTEA) Assay for Thyroid Hormone Responsive (THRSP) using HepaRG (AID 2283536; active = hit-call score of the fitted dose curve at least 0.9, where 1 is the maximum; inactive = score below 0.9); settings: mRNA level, 48 h; actives raise or lower the signal
In short: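 qRT-PCR read-out (Fluidigm TaqMan), housekeeping-normalized (ACTB/GAPDH/POLR2A). HepaRG, 48 h chemical exposure, 8-pt half-log series from 100 uM in 0.5% DMSO, duplicates. Bidirectional curve fit vs 0.5% DMSO baseline.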

[7] = read-out: Cellular tumor antigen p53 (Homo sapiens) (UniProt P04637); experiment: LTEA_HepaRG_TP53: Life Technologies and Expression Analysis (LTEA) Assay for Tumor Protein P53 (TP53) using HepaRG (AID 2283537; active = hit-call score of the fitted dose curve at least 0.9, where 1 is the maximum; inactive = score below 0.9); settings: mRNA level, 48 h; actives raise or lower the signal
In short: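 TP53 transcript measured by qRT-PCR, normalized to three housekeeping genes, after 48 h treatment of human HepaRG cultures with chemicals from 100 uM downward in half-log steps (0.5% DMSO vehicle, serum-free induction medium). Up- or down-regulation fitted against DMSO.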

[8] = read-out: UDP glucuronosyltransferase (UGT1A1), UGT1A1 (gene 54658); experiment: LTEA_HepaRG_UGT1A1: Life Technologies and Expression Analysis (LTEA) Assay for UDP glucuronosyltransferase (UGT1A1) using HepaRG (AID 2283538; active = hit-call score of the fitted dose curve at least 0.9, where 1 is the maximum; inactive = score below 0.9); settings: mRNA level, 48 h; actives raise or lower the signal
In short: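 mRNA induction or loss of UGT1A1, by TaqMan qRT-PCR, in duplicate HepaRG wells after 48 h exposure to half-log dilutions topping at 100 uM; DMSO (0.5%) served as baseline.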

[9] = read-out: UDP glucuronosyltransferase (UGT1A6), UGT1A6 (gene 54578); experiment: LTEA_HepaRG_UGT1A6: Life Technologies and Expression Analysis (LTEA) Assay for UDP glucuronosyltransferase (UGT1A6) using HepaRG (AID 2283539; active = hit-call score of the fitted dose curve at least 0.9, where 1 is the maximum; inactive = score below 0.9); settings: mRNA level, 48 h; actives raise or lower the signal
In short: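 Endpoint is UGT1A6 transcript induction or loss in a human liver cell line, quantified by TaqMan qRT-PCR 48 h after dosing. Concentrations ran from 100 uM downward in half-log steps in 0.5% DMSO; activity was fitted in both directions versus vehicle.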

[10] = read-out: X-box binding protein 1 (XBP1), XBP1 (gene 7494); experiment: LTEA_HepaRG_XBP1: Life Technologies and Expression Analysis (LTEA) Assay for X-box binding protein 1 (XBP1) using HepaRG (AID 2283540; active = hit-call score of the fitted dose curve at least 0.9, where 1 is the maximum; inactive = score below 0.9); settings: mRNA level, 48 h; actives raise or lower the signal
In short: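 Human HepaRG monolayers receive test chemical for 48 h across an eight-point half-log series starting at 100 uM. XBP1 mRNA gain or loss is scored against DMSO by qRT-PCR.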

[11] = LTEA_HepaRG_LDH_cytotoxicity: Cytotoxicity Assessment in the Life Technologies and Expression Analysis (LTEA) Assay (AID 2283563)
In short: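 Human HepaRG hepatic cells are treated with test chemicals for 48 h at up to 100 uM in 0.5% DMSO. Cytotoxicity is scored from medium LDH against the vehicle control.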

[12] = target: Cellular tumor antigen p53 (Homo sapiens) (UniProt P04637); experiment: TOX21_p53_BLA_p2_ratio: Tox21 HCT-116 p53 Agonism Beta-lactamase Assay, Ratio, Phase 2 (AID 2283592)
In short: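 Cleaved-to-uncleaved substrate ratio (460 vs 530 nm) measured in HCT116 cells with an inducible beta-lactamase reporter linked to p53 activity. Compounds incubated 16 h at 37C before 2 h room-temperature CCF4-AM loading.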

[13] = TOX21_p53_BLA_p3_viability: Viability Assessment in the Tox21 HCT-116 p53 Agonism Beta-lactamase Assay, Phase 3 (AID 2283593);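 note: cells exposed to compound for 16 h before reading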
In short: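 HCT116 cells, 4000/well, dosed 5 h after plating by pin transfer (217-fold dilution from DMSO stock) and incubated 16 h at 37C, 5% CO2. Viability read as ATP luminescence with CellTiter-Glo after 30 min at room temperature.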

[14] = TOX21_p53_BLA_p4_viability: Viability Assessment in the Tox21 HCT-116 p53 Agonism Beta-lactamase Assay, Phase 4 (AID 2283597);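 note: hits lower the luminescence signal meaning cytotoxicity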
In short: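 Viability is taken as cellular ATP: after 16 h compound exposure of HCT116 cells and a 2 h room-temperature CCF4-AM substrate step, CellTiter-Glo reagent is added and luminescence is measured 30 min later.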

[15] = target: Cellular tumor antigen p53 (Homo sapiens) (UniProt P04637); experiment: TOX21_p53_BLA_p5_ratio: Tox21 HCT-116 p53 Agonism Beta-lactamase Assay, Ratio, Phase 5 (AID 2283599)
In short: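 HCT-116 p53-bla cells (4000/well) plated 5 h, dosed with compound (217-fold DMSO dilution) for 16 h at 37 C; CCF4-AM substrate 2 h at room temperature. Activity is the 460/530 nm emission ratio (405 nm excitation), fitted in gain-of-signal direction versus DMSO.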

[16] = TOX21_p53_BLA_p2_viability: Viability Assessment in the Tox21 HCT-116 p53 Agonism Beta-lactamase Assay, Phase 2 (AID 2283591);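 note: compound exposure lasted 16 h at 37 °C; actives lower the ATP signal meaning cytotoxicity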
In short: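 HCT116 p53-bla cells, 4000/well, dosed after 5 h plating (217-fold dilution of DMSO stocks) and incubated 16 h at 37C. Viability taken as cellular ATP by CellTiter-Glo luminescence after 30 min RT; signal loss marks cytotoxicity.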

[17] = target: Cellular tumor antigen p53 (Homo sapiens) (UniProt P04637); experiment: TOX21_p53_BLA_p3_ratio: Tox21 HCT-116 p53 Agonism Beta-lactamase Assay, Ratio, Phase 3 (AID 2283596)
In short: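 Cells were seeded at 4000/well, rested 5 h at 37C, then dosed with DMSO compound solutions (217-fold dilution) for 16 h. CCF4-AM substrate was loaded for 2 h at room temperature, and the 460/530 nm emission ratio was fitted for gain of signal versus DMSO.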

[18] = ATG_XTT_Cytotoxicity: Cytotoxicity Assessment in the Attagene TRANS-FACTORIAL HepG2 Assay (AID 2283584)
In short: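 Transfect HepG2 with GAL4-UAS reporter units, dose compound, incubate 24 h, then measure viable cell number by XTT. Fit concentration response against DMSO baseline.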

Measured: AC50

Chain of Cellular tumor antigen p53 (Homo sapiens) (P04637 whole entry, looked up): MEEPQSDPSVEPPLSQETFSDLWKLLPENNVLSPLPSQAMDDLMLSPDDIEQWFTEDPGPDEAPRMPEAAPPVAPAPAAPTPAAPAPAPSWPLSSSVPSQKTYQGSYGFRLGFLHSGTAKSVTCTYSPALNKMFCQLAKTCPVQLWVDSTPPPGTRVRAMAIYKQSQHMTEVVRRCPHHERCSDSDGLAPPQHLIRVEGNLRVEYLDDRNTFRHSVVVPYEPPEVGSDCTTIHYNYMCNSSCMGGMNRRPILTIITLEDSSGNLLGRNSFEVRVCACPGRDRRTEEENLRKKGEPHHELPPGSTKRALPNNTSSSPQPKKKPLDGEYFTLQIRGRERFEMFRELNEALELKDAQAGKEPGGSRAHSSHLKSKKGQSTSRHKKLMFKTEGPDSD
Chain of Signal transducer and activator of transcription 3 (Homo sapiens) (P40763 whole entry, looked up): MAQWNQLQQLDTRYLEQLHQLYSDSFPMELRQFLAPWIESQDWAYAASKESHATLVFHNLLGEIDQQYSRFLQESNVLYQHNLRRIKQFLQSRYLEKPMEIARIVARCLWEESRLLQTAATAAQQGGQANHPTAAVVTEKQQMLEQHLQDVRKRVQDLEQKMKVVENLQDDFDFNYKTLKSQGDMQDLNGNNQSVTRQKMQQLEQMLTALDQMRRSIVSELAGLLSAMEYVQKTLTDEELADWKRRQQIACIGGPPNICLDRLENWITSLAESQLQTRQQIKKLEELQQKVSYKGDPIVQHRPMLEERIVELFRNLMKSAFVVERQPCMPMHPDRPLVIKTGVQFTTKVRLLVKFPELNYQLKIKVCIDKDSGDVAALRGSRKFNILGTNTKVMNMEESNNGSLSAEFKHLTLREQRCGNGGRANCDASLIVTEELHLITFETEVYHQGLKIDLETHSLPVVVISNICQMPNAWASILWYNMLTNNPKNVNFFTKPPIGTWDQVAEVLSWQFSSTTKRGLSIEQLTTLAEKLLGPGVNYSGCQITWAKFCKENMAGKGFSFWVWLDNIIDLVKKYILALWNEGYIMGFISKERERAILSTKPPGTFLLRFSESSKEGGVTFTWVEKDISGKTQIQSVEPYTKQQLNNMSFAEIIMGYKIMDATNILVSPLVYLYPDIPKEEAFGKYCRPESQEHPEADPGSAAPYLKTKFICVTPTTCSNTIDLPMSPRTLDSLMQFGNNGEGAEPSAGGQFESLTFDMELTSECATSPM

NCC1(Cc2noc(=O)[nH]2)CCCCC1
active: [9] 226 nM
not listed: [16] | [17] | [18]
inactive: all other assays above

CCOc1ccc2c(c1)C(C)=CC(C)(C)N2
active: [8] 1.61 µM | [15] 67.7 µM
inactive: [1] | [2] | [3] | TIMP1, TIMP1 (gene 7076) | [5] | [6] | [7] | [9] | [10] | [11] | [16] | [12] | [13] | [17] | [14] | [15]

CC=Cc1ccc(O)c(OC)c1
not listed: [4] | [13]
inactive: all other assays above

CC(=O)Oc1ccccc1C(=O)O
not listed: [4] | [6] | [18]
inactive: all other assays above

CCCc1cc(=O)[nH]c(=S)[nH]1
not listed: [4] | [18]
inactive: all other assays above

CCCCCCCCCCCCCO
not listed: [4] | [16]
inactive: all other assays above

CN1CCN(Cc2cc(-c3ccc4[nH]c(=O)oc4c3)co2)[C@@H](c2ccc(F)cc2)C1
not listed: [4] | [15] | [17] | [18]
inactive: all other assays above

CCCCCCCCCCCC(=O)OC
not listed: [4] | [14]
inactive: all other assays above

CCCCCC(=O)O
not listed: [4]
inactive: all other assays above

Source: PubChem BioAssay (EPA / NIEHS)
